# Data taken from article PMC11006913.
# Numbering of substitutions follows the chain as printed.
# Columns and labels:
# Test in all cases: PBM; 200 nM protein, PBS
# Details in all cases: dsDNA, one strand shown
# NKX2-5 [1] = target: NKX2-5 (Homo sapiens, UniProt P52952 125-210, R139K)
# NKX2-5 [2] = target: NKX2-5 (Homo sapiens, UniProt P52952 125-210)
# HOXB9 [3] = target: HOXB9 (Homo sapiens, UniProt P17482 171-250, T197M)
# HOXC9 [4] = target: HOXC9 (Homo sapiens, UniProt P31274 178-260, K195R)
# VENTX [5] = target: T1, VENTX (Homo sapiens, UniProt O95231 78-163)
# T1 sequence: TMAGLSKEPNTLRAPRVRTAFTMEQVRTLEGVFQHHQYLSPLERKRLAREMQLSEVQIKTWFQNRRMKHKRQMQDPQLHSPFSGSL
# PAX4 [6] = target: T2, PAX4 (Homo sapiens, UniProt O43316 9-242, R200K)
# T2 sequence: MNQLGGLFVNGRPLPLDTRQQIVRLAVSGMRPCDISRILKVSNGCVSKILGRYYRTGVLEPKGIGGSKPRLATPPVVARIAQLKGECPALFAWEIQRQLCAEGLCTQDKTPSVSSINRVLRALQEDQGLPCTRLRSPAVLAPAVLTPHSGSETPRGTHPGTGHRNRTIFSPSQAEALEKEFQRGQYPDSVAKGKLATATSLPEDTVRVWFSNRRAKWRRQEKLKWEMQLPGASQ
# VENTX [7] = target: T3, VENTX (Homo sapiens, UniProt O95231 78-163, Y115F)
# T3 sequence: T1 sequence with Y38F
# PAX4 [8] = target: T4, PAX4 (Homo sapiens, UniProt O43316 9-242)
# T4 sequence: T2 sequence with K192R
# HOXB9 [9] = target: HOXB9 (Homo sapiens, UniProt P17482 171-250)
# PAX4 [10] = target: T5, PAX4 (Homo sapiens, UniProt O43316 9-242, R200Q)
# T5 sequence: T2 sequence with K192Q
# HOXC9 [11] = target: HOXC9 (Homo sapiens, UniProt P31274 178-260, R193K)
# HOXA2 [12] = target: HOXA2 (Homo sapiens, UniProt O43364 129-215, R185K)
# PAX4 [13] = target: T6, PAX4 (Homo sapiens, UniProt O43316 9-242, F177V)
# T6 sequence: T2 sequence with F169V, K192R
# HOXC10 = HOXC10 (Homo sapiens, UniProt Q9NYD6 254-340, K271E)
# PAX4 [14] = target: T7, PAX4 (Homo sapiens, UniProt O43316 9-242, F177Y)
# T7 sequence: T2 sequence with F169Y, K192R
# HOXB9 [15] = target: HOXB9 (Homo sapiens, UniProt P17482 171-250, R186Q)
# HOXC9 [16] = target: HOXC9 (Homo sapiens, UniProt P31274 178-260, R222W)
# PAX4 [17] = target: T8, PAX4 (Homo sapiens, UniProt O43316 9-242, R227W)
# T8 sequence: T2 sequence with K192R, R219W
# HOXA2 [18] = target: HOXA2 (Homo sapiens, UniProt O43364 129-215, Y150S)
# HOXA2 [19] = target: HOXA2 (Homo sapiens, UniProt O43364 129-215)
# Sequence of HOXA2 (Homo sapiens, UniProt O43364 129-215) (O43364 129-215): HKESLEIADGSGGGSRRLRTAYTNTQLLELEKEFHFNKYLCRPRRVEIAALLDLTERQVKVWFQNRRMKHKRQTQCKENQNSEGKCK
# Sequence of HOXB9 (Homo sapiens, UniProt P17482 171-250) (P17482 171-250): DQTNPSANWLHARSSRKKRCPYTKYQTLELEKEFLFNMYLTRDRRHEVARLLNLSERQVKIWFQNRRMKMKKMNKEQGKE
# Sequence of HOXC9 (Homo sapiens, UniProt P31274 178-260, R222W) (P31274 178-260 R222W): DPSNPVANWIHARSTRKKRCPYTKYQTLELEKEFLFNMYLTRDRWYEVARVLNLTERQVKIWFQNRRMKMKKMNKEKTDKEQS
# Sequence of HOXA2 (Homo sapiens, UniProt O43364 129-215, R185K) (O43364 129-215 R185K): as the sequence (O43364 129-215) above, with R57K counted along it
# Sequence of HOXA2 (Homo sapiens, UniProt O43364 129-215, Y150S) (O43364 129-215 Y150S): as the sequence (O43364 129-215) above, with Y22S counted along it
# Sequence of HOXC9 (Homo sapiens, UniProt P31274 178-260, R193K) (P31274 178-260 R193K): as the sequence (P31274 178-260 R222W) above, with R16K, W45R counted along it
# Sequence of HOXB9 (Homo sapiens, UniProt P17482 171-250, T197M) (P17482 171-250 T197M): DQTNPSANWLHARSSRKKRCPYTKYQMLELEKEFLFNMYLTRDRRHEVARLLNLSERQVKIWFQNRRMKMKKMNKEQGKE
# Sequence of HOXC10 (Q9NYD6 254-340 K271E): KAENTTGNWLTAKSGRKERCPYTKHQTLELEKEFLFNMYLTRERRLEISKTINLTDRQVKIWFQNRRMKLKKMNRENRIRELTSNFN
# Sequence of HOXB9 (Homo sapiens, UniProt P17482 171-250, R186Q) (P17482 171-250 R186Q): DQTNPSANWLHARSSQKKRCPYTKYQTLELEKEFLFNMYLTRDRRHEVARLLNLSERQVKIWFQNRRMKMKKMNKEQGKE
# Sequence of NKX2-5 (Homo sapiens, UniProt P52952 125-210) (P52952 125-210): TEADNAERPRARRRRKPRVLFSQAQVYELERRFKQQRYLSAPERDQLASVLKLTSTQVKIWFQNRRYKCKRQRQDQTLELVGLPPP
# Sequence of HOXC9 (Homo sapiens, UniProt P31274 178-260, K195R) (P31274 178-260 K195R): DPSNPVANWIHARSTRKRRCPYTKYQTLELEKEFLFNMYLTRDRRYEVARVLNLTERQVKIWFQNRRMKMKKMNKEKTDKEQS
# Sequence of NKX2-5 (Homo sapiens, UniProt P52952 125-210, R139K) (P52952 125-210 R139K): as the sequence (P52952 125-210) above, with R15K counted along it
sequence,measurement,setting,value
TCACTCGA,binding signal,NKX2-5 [1],"10.9 upbm affinity estimate (log intensity, higher = more binding, comparable within an allelic series)"
same,binding signal,NKX2-5 [2],"10.9 upbm affinity estimate (log intensity, higher = more binding, comparable within an allelic series)"
AACGTGGG,binding signal,NKX2-5 [1],"8.65 upbm affinity estimate (log intensity, higher = more binding, comparable within an allelic series)"
same,binding signal,NKX2-5 [2],"8.69 upbm affinity estimate (log intensity, higher = more binding, comparable within an allelic series)"
ACCAGGGC,binding signal,NKX2-5 [1],"8.76 upbm affinity estimate (log intensity, higher = more binding, comparable within an allelic series)"
same,binding signal,NKX2-5 [2],"8.77 upbm affinity estimate (log intensity, higher = more binding, comparable within an allelic series)"
CCGGAGAC,binding signal,NKX2-5 [1],"8.74 upbm affinity estimate (log intensity, higher = more binding, comparable within an allelic series)"
same,binding signal,NKX2-5 [2],"8.76 upbm affinity estimate (log intensity, higher = more binding, comparable within an allelic series)"
ATTAATGA,binding signal,HOXB9 [3],"10.4 upbm affinity estimate (log intensity, higher = more binding, comparable within an allelic series)"
same,binding signal,HOXC9 [4],"13 upbm affinity estimate (log intensity, higher = more binding, comparable within an allelic series)"
same,binding signal,VENTX [5],"12.8 upbm affinity estimate (log intensity, higher = more binding, comparable within an allelic series)"
same,binding signal,PAX4 [6],"11.8 upbm affinity estimate (log intensity, higher = more binding, comparable within an allelic series)"
same,binding signal,VENTX [7],"12.1 upbm affinity estimate (log intensity, higher = more binding, comparable within an allelic series)"
same,binding signal,PAX4 [8],"12.3 upbm affinity estimate (log intensity, higher = more binding, comparable within an allelic series)"
same,binding signal,HOXB9 [9],"12.2 upbm affinity estimate (log intensity, higher = more binding, comparable within an allelic series)"
same,binding signal,PAX4 [10],"12.1 upbm affinity estimate (log intensity, higher = more binding, comparable within an allelic series)"
same,binding signal,HOXC9 [11],"12.9 upbm affinity estimate (log intensity, higher = more binding, comparable within an allelic series)"
same,binding signal,HOXA2 [12],"13.7 upbm affinity estimate (log intensity, higher = more binding, comparable within an allelic series)"
same,binding signal,PAX4 [13],"10.6 upbm affinity estimate (log intensity, higher = more binding, comparable within an allelic series)"
same,binding signal,HOXC10,"12.3 upbm affinity estimate (log intensity, higher = more binding, comparable within an allelic series)"
same,binding signal,PAX4 [14],"11.1 upbm affinity estimate (log intensity, higher = more binding, comparable within an allelic series)"
same,binding signal,HOXB9 [15],"11.9 upbm affinity estimate (log intensity, higher = more binding, comparable within an allelic series)"
same,binding signal,HOXC9 [16],"11.2 upbm affinity estimate (log intensity, higher = more binding, comparable within an allelic series)"
same,binding signal,PAX4 [17],"11 upbm affinity estimate (log intensity, higher = more binding, comparable within an allelic series)"
same,binding signal,HOXA2 [18],"11 upbm affinity estimate (log intensity, higher = more binding, comparable within an allelic series)"
same,binding signal,HOXA2 [19],"12.9 upbm affinity estimate (log intensity, higher = more binding, comparable within an allelic series)"
AATTAATG,binding signal,HOXB9 [3],"10.2 upbm affinity estimate (log intensity, higher = more binding, comparable within an allelic series)"
same,binding signal,HOXC9 [4],"12.8 upbm affinity estimate (log intensity, higher = more binding, comparable within an allelic series)"
same,binding signal,VENTX [5],"12.5 upbm affinity estimate (log intensity, higher = more binding, comparable within an allelic series)"
same,binding signal,PAX4 [6],"11.9 upbm affinity estimate (log intensity, higher = more binding, comparable within an allelic series)"
same,binding signal,VENTX [7],"11.8 upbm affinity estimate (log intensity, higher = more binding, comparable within an allelic series)"
same,binding signal,PAX4 [8],"12.5 upbm affinity estimate (log intensity, higher = more binding, comparable within an allelic series)"
same,binding signal,HOXB9 [9],"12.1 upbm affinity estimate (log intensity, higher = more binding, comparable within an allelic series)"
same,binding signal,PAX4 [10],"12.3 upbm affinity estimate (log intensity, higher = more binding, comparable within an allelic series)"
same,binding signal,HOXC9 [11],"12.8 upbm affinity estimate (log intensity, higher = more binding, comparable within an allelic series)"
same,binding signal,HOXA2 [12],"13.5 upbm affinity estimate (log intensity, higher = more binding, comparable within an allelic series)"
same,binding signal,PAX4 [13],"10.6 upbm affinity estimate (log intensity, higher = more binding, comparable within an allelic series)"
same,binding signal,HOXC10,"12 upbm affinity estimate (log intensity, higher = more binding, comparable within an allelic series)"
same,binding signal,PAX4 [14],"11.2 upbm affinity estimate (log intensity, higher = more binding, comparable within an allelic series)"
same,binding signal,HOXB9 [15],"11.8 upbm affinity estimate (log intensity, higher = more binding, comparable within an allelic series)"
same,binding signal,HOXC9 [16],"11 upbm affinity estimate (log intensity, higher = more binding, comparable within an allelic series)"
same,binding signal,PAX4 [17],"11.1 upbm affinity estimate (log intensity, higher = more binding, comparable within an allelic series)"
same,binding signal,HOXA2 [18],"11 upbm affinity estimate (log intensity, higher = more binding, comparable within an allelic series)"
same,binding signal,HOXA2 [19],"12.5 upbm affinity estimate (log intensity, higher = more binding, comparable within an allelic series)"
CTGCCGCC,binding signal,NKX2-5 [1],"8.73 upbm affinity estimate (log intensity, higher = more binding, comparable within an allelic series)"
same,binding signal,NKX2-5 [2],"8.63 upbm affinity estimate (log intensity, higher = more binding, comparable within an allelic series)"
TAATTAAA,binding signal,HOXB9 [3],"10.3 upbm affinity estimate (log intensity, higher = more binding, comparable within an allelic series)"
same,binding signal,HOXC9 [4],"13.1 upbm affinity estimate (log intensity, higher = more binding, comparable within an allelic series)"
same,binding signal,VENTX [5],"12.5 upbm affinity estimate (log intensity, higher = more binding, comparable within an allelic series)"
same,binding signal,PAX4 [6],"12 upbm affinity estimate (log intensity, higher = more binding, comparable within an allelic series)"
same,binding signal,VENTX [7],"11.9 upbm affinity estimate (log intensity, higher = more binding, comparable within an allelic series)"
same,binding signal,PAX4 [8],"12.5 upbm affinity estimate (log intensity, higher = more binding, comparable within an allelic series)"
same,binding signal,HOXB9 [9],"12.4 upbm affinity estimate (log intensity, higher = more binding, comparable within an allelic series)"
same,binding signal,PAX4 [10],"12.4 upbm affinity estimate (log intensity, higher = more binding, comparable within an allelic series)"
same,binding signal,HOXC9 [11],"13 upbm affinity estimate (log intensity, higher = more binding, comparable within an allelic series)"
same,binding signal,HOXA2 [12],"13.5 upbm affinity estimate (log intensity, higher = more binding, comparable within an allelic series)"
same,binding signal,PAX4 [13],"11 upbm affinity estimate (log intensity, higher = more binding, comparable within an allelic series)"
same,binding signal,HOXC10,"12.7 upbm affinity estimate (log intensity, higher = more binding, comparable within an allelic series)"
same,binding signal,PAX4 [14],"11.3 upbm affinity estimate (log intensity, higher = more binding, comparable within an allelic series)"
same,binding signal,HOXB9 [15],"12.1 upbm affinity estimate (log intensity, higher = more binding, comparable within an allelic series)"
same,binding signal,HOXC9 [16],"11.5 upbm affinity estimate (log intensity, higher = more binding, comparable within an allelic series)"
same,binding signal,PAX4 [17],"11.2 upbm affinity estimate (log intensity, higher = more binding, comparable within an allelic series)"
same,binding signal,HOXA2 [18],"10.9 upbm affinity estimate (log intensity, higher = more binding, comparable within an allelic series)"
same,binding signal,HOXA2 [19],"12.9 upbm affinity estimate (log intensity, higher = more binding, comparable within an allelic series)"
CGACACTC,binding signal,NKX2-5 [1],"10.6 upbm affinity estimate (log intensity, higher = more binding, comparable within an allelic series)"
same,binding signal,NKX2-5 [2],"10.5 upbm affinity estimate (log intensity, higher = more binding, comparable within an allelic series)"
CGGACCCC,binding signal,NKX2-5 [1],"9.12 upbm affinity estimate (log intensity, higher = more binding, comparable within an allelic series)"
same,binding signal,NKX2-5 [2],"9.03 upbm affinity estimate (log intensity, higher = more binding, comparable within an allelic series)"
